Results reported in the supplement of paper PMC3842684.

Assays:
[1] = tested on: P. falciparum NF54-pfs16-GFP early (I-III) stage gametocytes; test: relative % inhibition of viable gametocyte number; higher = more gametocytocidal; conditions: stage: early (I-III) gametocyte, incubation 72 h
In short: (§1)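 Viable gametocytes were counted by confocal imaging as elongated GFP objects carrying MitoTracker Red signal above a cut-off, after 72 h of compound exposure (5 or 0.5 µM) at 37°C in 5% CO2 and 5% O2 and overnight staining. The NF54 pfs16-GFP gametocytes had been magnet-isolated at early (I/IIa, day 2) or late (day 8) stage and plated at 10% parasitaemia, 0.1% haematocrit in 384-well poly-D-lysine imaging plates. Relative inhibition was normalised to vehicle and positive-control wells within each plate.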

[2] = tested on: P. falciparum NF54-pfs16-GFP late (IV-V) stage gametocytes; test: as above; conditions: stage: late (IV-V) gametocyte, incubation 72 h
In short: as §1

| SMILES | relative % inhibition ([1]; 0.5 µM) [%] | relative % inhibition ([1]; 5 µM) [%] | relative % inhibition ([2]; 0.5 µM) [%] | relative % inhibition ([2]; 5 µM) [%] |
| --- | --- | --- | --- | --- |
| Oc1ccccc1CNCC12CC3CC(CC(C3)C1)C2 | 91.6 | 84.2 | 44.7 | 29.3 |
| CCN(Cc1ccccc1)C1CCN(Cc2cc(Br)ccc2O)CC1 | 27.8 | 99 | 35.1 | 68.6 |
| Cc1ccc(Cl)cc1N1CCN(CCCNC(=O)C2CCN(c3nc4ccccc4[nH]3)CC2)CC1 | 20 | 66 | 28.3 | -3.06 |
| Cc1ccc(-c2cc(C(=O)Nc3ccc(S(=O)(=O)N4CCCCC4)cc3)[nH]n2)c(O)c1 | 18 | 51 | -1.52 | 2.43 |
| Cc1cc(NC(=O)C2c3ccccc3C(=O)N(CC(C)C)C2c2cccs2)no1 (stereo not drawn) | 37.5 | 90.8 | 31.5 | 36.1 |
| O=C(Nc1ccc(-c2nc3cc(NC(=O)c4ccc(Cl)cc4)ccc3[nH]2)cc1)c1ccc(Cl)cc1 | 6.74 | 48.5 | -5.09 | 24.8 |
| COc1cc(C(=O)Nc2ccc(-c3nc4ccccc4[nH]3)cc2)cc(OC)c1OC | 22.1 | 42.1 | 20.5 | 9.54 |
| O=C(Nc1ccc(CN2CCOCC2)cc1)c1ccc(-c2ccc(Br)cc2)o1 | 16.2 | -18 | 27.9 | 4.05 |
| CN1CCN(c2ccc(Nc3c4ccccc4nc4ccccc34)cc2)CC1 | 100 | 101 | 91.3 | 104 |
| COc1cccc(-c2nn(C)c3sc(C(=O)NCCN4CCN(c5ccccc5F)CC4)cc23)c1 | 12.4 | 82.5 | 16.7 | 4.42 |
| O=C(NCC(c1ccsc1)N1CCCCCC1)c1ccc(C(F)(F)F)cc1 (stereo not drawn) | -5.22 | 0.803 | -0.775 | 5.04 |
| O=C(c1ccccc1F)N(Cc1ccc(Cl)cc1)c1ccccn1 | -17.2 | -20.6 | 2.03 | 16.8 |
| Cc1ccc(C(=O)c2oc3ccc4c(C)cc(=O)oc4c3c2C)cc1 | 8.47 | -0.0271 | 0.817 | 12 |
| OC(CNC1CCCC1)Cn1c2ccccc2c2ccccc21 (stereo not drawn) | 15.6 | 91.7 | 24.2 | 66 |
| Nc1ccc(-c2nc3cc(Cc4ccc5[nH]c(-c6ccc(N)cc6)nc5c4)ccc3[nH]2)cc1 | 14.7 | 100 | 14.6 | 85.1 |
| CCCc1c(CC)c(=N)c2ccccc2n1C | 25.1 | 19.6 | 7.6 | -7.96 |
| COc1ccc(CN2CCCC(C(=O)c3ccc(C(F)(F)F)cc3)C2)c(O)c1 (stereo not drawn) | -2.13 | 93.7 | 14.8 | 16.7 |
| CCOC(=O)C1(Cc2ccccc2)CCN(Cc2cccc(OC)c2O)CC1 | 14.7 | 52.6 | -5.97 | 22.8 |
| COc1ccc(C(=O)Nc2ccc3nc(N4CCCCC4)cc(C)c3c2)cc1OC | -8 | 7.62 | 3.3 | 51.2 |
| FC(F)(F)c1cccc(Nc2nc(-c3ccccc3)nc3ncccc23)c1 | 5.1 | -19.6 | 2.84 | -1.26 |
| COc1ccc(C=C2SC(Nc3ccccc3)=NC2=O)cc1 | 11.7 | 17.7 | 47.2 | 61.6 |
| Cc1cccc(Nc2nc(N)c3ccccc3n2)c1 | -18.5 | -18.1 | -5.43 | 5.81 |
| Oc1c2c(nc3ccccc13)CCCC2 | 9.29 | -7.51 | 26.9 | 90.8 |
| CC1CCN(Cc2ccc(NC(=O)c3cc4ccc5cccnc5c4[nH]3)cc2)CC1 | 19.6 | 94 | 0.926 | 12 |

| SMILES | relative % inhibition ([1]; 0.5 µM) [%] | relative % inhibition ([1]; 5 µM) [%] | relative % inhibition ([2]; 0.5 µM) [%] | relative % inhibition ([2]; 5 µM) [%] |
| --- | --- | --- | --- | --- |
| CCOC(=O)c1cn(CC)c2cc(N3CCCCC3)c(F)cc2c1=O | 22 | 17 | 91.5 | 93.5 |
| COc1cc2cc(C(=O)Nc3ccccc3)c(N)nc2cc1OC | 16.8 | 99 | 3.1 | -13.4 |
| CCOc1ccc(CN2CCN(CC(O)COc3ccc(OCC(O)CN4CCN(Cc5ccc(OCC)cc5)CC4)cc3)CC2)cc1 (stereo not drawn) | 6.71 | 74.7 | -16.8 | 8.51 |
| Cc1cc(C)c2nc(N3CCC(C(=O)NCCCN4CCC(N5CCCCC5)CC4)CC3)sc2c1 | 8.57 | 90.7 | -24.9 | 44.2 |
| O=C(Nc1ccccc1O)c1ccc(-c2ccc(Cl)cc2Cl)o1 | 21.2 | -5.25 | 19.3 | 17.5 |
| OC1CCCCC1C1(NC(=S)Nc2ccccc2)CCCCC1 (stereo not drawn) | 2.55 | 71.5 | 33.8 | 90.8 |
| COCCNCC(O)Cn1c2ccc(Cl)cc2c2cc(Cl)ccc21 (stereo not drawn) | 5.62 | 62.7 | 52.3 | 96.1 |
| Nc1nc(Nc2cccc(F)c2)nc2ccccc12 | 5.49 | -3.66 | 15.1 | 2.78 |
| CCOc1ccccc1CN1CCc2nc3cc(C(C)(C)C)nn3c(O)c2C1 | -6.1 | -4.88 | 66.3 | 76.6 |
| CCOc1cc2c(cc1OCC)C(c1cc(OC)c(O)cc1Cl)NCC2 (stereo not drawn) | 22.5 | 100 | 25.6 | 48.3 |
| COc1ccc(-c2cc(=O)oc3c4c(ccc23)OCN(Cc2ccc(F)cc2)C4)cc1 | -4.17 | 73.2 | 25.1 | 34.8 |
| COc1ccc(-c2nonc2NC(=O)c2cccc(C)c2)cc1OC | 15.3 | 39.2 | -13.4 | -9.12 |
| COc1ccccc1CNC(=O)CCn1c(=O)[nH]c2ccccc2c1=O | 27.4 | 28.5 | -5.22 | 2.14 |
| O=C(Nc1nc(-c2ccccn2)cs1)c1ccccc1Br | 10.8 | 93.2 | -7.93 | 68.6 |
| CCOc1cccc2sc(N(Cc3cccnc3)C(=O)C3CCCCC3)nc12 | 16.6 | 53.7 | -9.86 | 11.9 |
| C[n+]1c2ccccc2nc2ccc(NCCO)cc21 | 6.83 | 0.402 | 13.2 | 4.26 |
| Cc1cc(N(C)C)nc(Nc2ccc(NC(=O)Nc3ccccc3)cc2)n1 | 24.5 | 8.02 | 24 | 1.55 |
| Cc1ccc(Nc2nc(N)c3ccccc3n2)cc1Cl | -26.6 | 24.5 | 22.5 | 38.4 |
| COc1ccc(N2CCN(C(CNC(=O)C3CCCCC3)c3ccc4c(c3)OCO4)CC2)cc1 (stereo not drawn) | 22.8 | 8.98 | 35.1 | 50.7 |
| Clc1cc(Br)ccc1-c1ccc(CNCC2CCNCC2)o1 | 92.6 | 100 | 36.1 | 89.9 |
| CCOc1cc2c(cc1OCC)C(c1cc(C)c(O)c(C)c1)NCC2 (stereo not drawn) | 18.2 | 102 | 24.3 | 34.7 |
| CC1CC2=C(CC1CNCCCN(C)C)C(C)(C)CCC2 (stereo not drawn) | 33.8 | 97.1 | 20.7 | 85.3 |
| COc1ccc(Br)cc1C1Nc2ccc3ccccc3c2C2=C1C(=O)CC(c1ccccc1)C2 (stereo not drawn) | 27.7 | 70.3 | 2.99 | 16.2 |
| CCN1CCN(c2cc(C)c3cc(NC(=O)c4ccc(OC)c(OC)c4)ccc3n2)CC1 | 11.4 | 14.1 | -6.56 | 3.96 |

| SMILES | relative % inhibition ([1]; 0.5 µM) [%] | relative % inhibition ([1]; 5 µM) [%] | relative % inhibition ([2]; 0.5 µM) [%] | relative % inhibition ([2]; 5 µM) [%] |
| --- | --- | --- | --- | --- |
| O=C1c2ccccc2C2=Nc3ccccc3SC(c3cccc(F)c3)C12 (stereo not drawn) | 30.8 | 27.4 | 43.7 | 83.8 |
| COc1cc(SC)ccc1C(=O)N1CCCC(C)C1 (stereo not drawn) | -24.7 | -6.96 | 5.64 | 6.01 |
| CCCc1c(C)nc2ccc(Br)cc2c1O | 4.64 | -4.44 | 25.1 | 59.8 |
| Cc1ccc(CN2CCC(C(=O)Nc3ccc(-c4cc5ccccc5[nH]4)cc3)CC2)o1 | 9.97 | 90.5 | 3.47 | -13.5 |
| COc1cc(-c2nc(-c3ccc(Sc4ccccc4)cc3)c(-c3ccccc3)[nH]2)cc(OC)c1O | 27 | 86.1 | 3.44 | -21 |
| CCOC(=O)C1=C(C)N=c2sc(=Cc3ccccc3O)c(=O)n2C1c1ccc(OC)c2ccccc12 (stereo not drawn) | -2.21 | 86.4 | 65.8 | 61.1 |
| CN1CCN(c2nc(Nc3ccc(O)cc3)nc3ccccc23)CC1 | -17.7 | -9.15 | -10.7 | -15.5 |
| CCN(CC)CCNc1ccnc2cc3ccccc3cc12 | 99.4 | 100 | 25.4 | 43.7 |
| OC1=C2C(=Nc3ccccc3SC2c2ccc(Br)cc2)c2ccccc21 (stereo not drawn) | 3.13 | 35.9 | 71.4 | 73 |
| Cc1sc2ncnc(Sc3nc4ccccc4[nH]3)c2c1C | 89.7 | 91.1 | 30.6 | 94.5 |
| COc1cc(OC)cc(N2C(=O)N(Cc3ccc(C(C)(C)C)cc3)c3ccccc3S2(=O)=O)c1 | 10 | 6.11 | 4.34 | 35.7 |
| COc1cc(-c2nc(-c3ccccc3)c(-c3ccccc3)[nH]2)cc(OC)c1O | 15.2 | 29.3 | -17 | 2.98 |
| OC(CNCC1CCCO1)Cn1c2ccc(Cl)cc2c2cc(Cl)ccc21 (stereo not drawn) | 16.5 | 31.6 | 45.5 | 75.6 |
| COc1ccc(C(=O)Nc2nonc2-c2ccc(OC)c(OC)c2)cc1Cl | 33.4 | 31.6 | 13.1 | 59.1 |
| Cc1cc(N2CCN(C3CCCC3)CC2)n2c(nc3ccccc32)c1C#N | -10.1 | -15.8 | 11.3 | 6.77 |
| O=C(Nc1ccsc1C(=O)NC1CCCCC1)c1ccc(F)cc1 | -1.56 | 19.9 | -4.86 | -23.6 |
| COc1cc(C(=O)ON=C(N)Cc2cccc3ccccc23)cc(OC)c1OC | -8.44 | 74.1 | 2 | 82.3 |
| O=C(NCC1Cc2cccc(-c3ccncc3)c2O1)c1csc2c1CCCC2 (stereo not drawn) | -5.92 | 6.48 | 5.28 | -0.912 |
| Cc1sc(NC(=O)c2ccco2)c(C(c2cccnc2)N2CCC(Cc3ccccc3)CC2)c1C (stereo not drawn) | -12.2 | 85.7 | 14.3 | 106 |
| COc1ccc(C(C)=O)cc1N1C(=O)C2C(C1=O)C1(c3ccccc3)C(=O)C2(c2ccccc2)C(c2ccc(C)cc2)=C1c1ccc(C)cc1 (stereo not drawn) | 52.9 | 93.5 | 78.9 | 73.1 |
| CCCCCC(=O)N1c2ccccc2N=C2CC(c3ccc(OC)c(OC)c3)CC(O)=C2C1c1ccc(C(F)(F)F)cc1 (stereo not drawn) | 50.6 | 76.3 | 32.8 | 60.6 |
| CC1CC(C)CN(C(=O)c2ccc(Cl)cc2Cl)C1 (stereo not drawn) | -0.883 | -4.96 | 1.4 | 3.37 |
| Cc1cc(C=C2SC(=Nc3ccccc3)N(C3CCCC3)C2=O)c(C)n1-c1ccc(Cl)cc1 | 15 | 2.67 | -2.31 | 31.2 |
| CC1=C(CC(=O)c2cccc([N+](=O)[O-])c2)C(=O)c2ccccc2C1=O | 48 | 60 | 39.3 | 54.1 |
